# Screens from PubChem BioAssay.
# Nrf2 ARE act: qHTS of Nrf2 Activators | 410,000 tested, 0.31% active | AREc32 ARE-luciferase reporter (MCF7-derived line), luminescence, 24 h | Potency, µM (doses to about 46.1 µM), for the others: top-dose activation, usual class: activators; note: % of control where 0% means no effect; nearly all actives have a fitted effect of over 65% in size
#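 Steps: seed AREc32_Fluc cells (1000/well, 5% FBS OPTI-MEM); incubate overnight at 37 deg C; add 23 nL compound; incubate 24 hr; add Steady-Glo; hold 30 min RT; read luminescence.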
# mIDH1 inhibitor: qHTS for Inhibitors of mutant isocitrate dehydrogenase 1 (IDH1): qHTS; Isocitrate dehydrogenase [NADP] cytoplasmic (Homo sapiens), O75874; 390,000 tested, 0.093% active; IDH1-R132H enzyme, NADPH consumption, diaphorase/resazurin fluorescence; Potency, µM (series often up to 76.6 µM), without a hit: at the highest dose activity change, negative = inhibition, actives largely listed as inhibitors; AID 602179, 2012; note: % is set by controls: 0 for no effect and ±100 for the full control effect; nearly all actives have a fitted effect of over 65% in size
# Target sequence (O75874 whole entry R132H, stated change not applied): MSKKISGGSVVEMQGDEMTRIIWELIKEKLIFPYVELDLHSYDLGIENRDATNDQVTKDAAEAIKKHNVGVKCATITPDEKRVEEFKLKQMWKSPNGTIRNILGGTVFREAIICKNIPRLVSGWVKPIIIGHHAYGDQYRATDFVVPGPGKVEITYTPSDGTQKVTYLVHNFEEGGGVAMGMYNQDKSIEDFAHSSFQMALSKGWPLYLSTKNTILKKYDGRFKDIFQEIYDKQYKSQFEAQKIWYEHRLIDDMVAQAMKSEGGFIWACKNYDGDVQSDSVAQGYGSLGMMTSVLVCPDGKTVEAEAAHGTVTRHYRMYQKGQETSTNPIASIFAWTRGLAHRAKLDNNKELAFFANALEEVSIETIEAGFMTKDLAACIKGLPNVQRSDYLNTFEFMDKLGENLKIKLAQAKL
#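 IDH1-R132H (0.5 ug/mL dispensed) in pH 7.5 Tris buffer was preincubated 30 min with compound, then given a substrate mix of 0.016 mM NADPH and 2 mM alpha-KG for 80 min at room temperature; remaining NADPH was read by diaphorase/resazurin fluorescence.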
# ELG1 repair inh: qHTS screen for small molecules that inhibit ELG1-dependent DNA repair in human embryonic kidney (HEK293T) cells expressing luciferase-tagged ELG1; HEK293T ELG1-luciferase reporter, luminescence, 16 h; DNA damage induced by 5-fluorouridine; Potency, µM (highest dose often 46.1 µM), without a hit: top-dose activity change, negative = inhibition, usual class: inhibitors; 330,000 tested, 2.3% active; AID 504467, 2011; note: % is set by controls: 0 for no effect and ±100 for the full control effect; nearly all actives have a fitted effect of over 55% in size
#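 Step one: seed 2,000 cells per well. Step two: pin-transfer compound or DMSO alongside 5-fluorouridine. Step three: incubate 16 hr, 37 °C, 5% CO2. Step four: add ONE-Glo, wait 30 min, read luminescence.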
# A549 tox: Nrf2 qHTS screen for inhibitors: counterscreen for cytotoxicity; Potency, µM (highest dose often 46 µM), for the others: top-dose activity change, negative = cytotoxicity, usual class: inhibitors; A549 ARE-Fluc cells, CellTiter-Fluor viability, 18-24 h; 390,000 tested, 0.16% active; note: % is set by controls: 0 for no effect and ±100 for the full control effect
#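 A549 ARE-Fluc cells in 5% FBS OPTI-MEM, 5000 cells/well, rested 2 h then exposed to compounds in concentration-response for 18-24 h at 37 °C. Viability by CellTiter-Fluor fluorescence (Ex 405/Em 525) after 30 min; luciferase luminescence (BugLite, 15 min, RT) read afterwards.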
# Nrf2 block: Nrf2 qHTS screen for inhibitors; A549 ARE-Fluc reporter, luciferase luminescence, 18-24 h; Potency, µM (highest dose often 46 µM), for inactives: at the top dose activity change, negative = inhibition, hits mostly inhibitors; 360,000 tested, 2.1% active; AID 504444, 2011; note: % is set by controls: 0 for no effect and ±100 for the full control effect; nearly all actives have a fitted effect of over 60% in size
#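 Cells were seeded and rested 2 h, then exposed to compounds for 18-24 h. CellTiter-Fluor was read first as a viability measure. BugLite was added 15 min before the final luminescent read of ARE-luciferase activity in A549 cells.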
# An asterisk follows results filed as active; ? = inconclusive; · = no result shown. A selection: hits, their analogues and other compounds. The true share with any hit is near 3.8%. Calls come from the whole dose curve; as a rule, active = well fitted curve in the direction sought with a large enough effect; inconclusive = small, poorly fitted or top-dose-only effect, or another doubt; inactive = no such curve, though single readings can be large; an effect the other way counts as inactive or inconclusive. Potency is the fitted concentration of half-maximal effect.
SMILES,Nrf2 ARE act,mIDH1 inhibitor,ELG1 repair inh,A549 tox,Nrf2 block
CCCCOc1cccc(C(=O)Nc2cc(NC(=O)c3ccco3)ccc2OC)c1,4%,-1%,·,-11%,23µM*
COc1ccc(Cl)cc1NC(=O)CSc1cn(CC(=O)N2CCCCC2)c2ccccc12,1%,0%,·,-21%,?
Cc1nc(N2CCN(c3ccccn3)CC2)c2c(C)c(C(=O)Nc3ccc(F)cc3F)sc2n1,1%,1%,12µM*,2%,?
CC1=C(Nc2ccc(C(=O)O)cc2)C(=O)c2ccccc2C1=O,2%,-9%,-3%,?,23µM*
Cc1ccc(CNC(=O)CN(c2ccc(C(C)C)cc2)S(=O)(=O)c2c(C)n[nH]c2C)cc1,0%,-21%,·,?,23µM*
Cc1ccc(C(=O)NCc2ccco2)cc1S(=O)(=O)Nc1cccc(Cl)c1,3%,-2%,-3%,-12%,23µM*
O=C(CCCN1C(=O)c2ccccc2C1=O)Nc1nccs1,0%,1%,?,-6%,·
COc1ccc(C(=O)Nc2sc(C)c(-c3ccccc3)c2C#N)cc1OC,1%,4%,26µM*,-6%,?
CC(C)(C)n1nnnc1CN1CCN(C(c2ccccc2)c2ccccc2)CC1,-1%,-4%,18µM*,-5%,?
CN(C(=O)C(C)(C)C)C1c2c(ccc3ccccc23)OCC1CO (stereo not given),0%,7%,-10%,9%,2%
CCOc1cc(NC(=O)c2ccco2)c(OCC)cc1NC(=O)CCc1ccccc1OC,0%,-1%,21µM*,2%,-7%
O=C(c1ccc(CS(=O)c2ccccc2Cl)o1)N1CCN(c2cccc(C(F)(F)F)c2)CC1 (stereo not given),-2%,10%,·,-9%,?
CC[C@]12c3[nH]c4ccc(Cl)cc4c3CCN1C(=O)[C@@H](CC(=O)NCc1cccc(C(F)(F)F)c1)C[C@@H]2C(=O)N1CCN(C(=O)c2ccco2)CC1,-1%,-16%,13µM*,?,?
O=C(c1cc(-c2ccccc2)nc2ccccc12)N1CCCc2ccccc21,7%,1%,18µM*,-5%,?
CC(C)CC(NC(=O)c1ccc(Cl)cc1)C(=O)OCC(=O)c1ccc2c(c1)NC(=O)CO2 (stereo not given),0%,-4%,?,21µM*,16µM*
COc1ccc(OC)c2[nH]c(=O)c(CCNC(=O)c3cc4ccccc4o3)cc12,-1%,14%,18µM*,0%,-12%
Cn1c(=O)n(C)c2cc(NS(=O)(=O)c3ccc(C(C)(C)C)cc3)ccc21,4%,0%,-12%,-6%,10µM*
COc1ccccc1C(=O)Nc1ccc(S(=O)(=O)N2CCOCC2)cc1,3%,12%,-12%,-1%,·
Cc1ccc2nc(-c3ccc(NS(C)(=O)=O)cc3)cc(-c3ccccc3)c2c1,0%,-4%,?,-6%,·
C/C(=N\NC(=O)c1nnn(-c2nonc2N)c1CN1CCc2ccccc21)c1ccccc1O,-1%,5%,?,-14%,12µM*
CC(C)(C)CC(=O)Nc1nnc(C(F)(F)F)s1,0%,17%,-13%,-7%,?
CC1=NN(c2ccccc2)C(=O)C1C(=O)c1ccccc1 (stereo not given),0%,3%,-11%,-13%,?
CCOC(=O)c1c(NC(=O)c2c(Br)cnn2C)c(C#N)nn1-c1ccccc1,1%,7%,?,-13%,18µM*
CC1(C)Cc2c(sc3[nH]c(=S)n(Cc4ccccc4)c(=O)c23)CO1,0%,2%,?,?,16µM*
COc1ccc(-c2cc3ccc(O)c(CN4CCOCC4)c3oc2=O)cc1,8%,7%,·,0%,·
SMILES,Nrf2 ARE act,mIDH1 inhibitor,ELG1 repair inh,A549 tox,Nrf2 block
C[C@@H]1CN([C@H](C)CO)C(=O)c2cc(NC(=O)Nc3ccc(C(F)(F)F)cc3)ccc2O[C@H]1CN(C)S(=O)(=O)c1ccc(Cl)cc1,-1%,-13%,?,-19%,?
CC1(C)Cc2c(sc3c2c(=N)n(Cc2ccco2)c(=O)n3Cc2ccc(F)cc2)CO1,0%,11%,18µM*,-16%,?
COc1ccc(C2CC(c3ccccc3)=NN2C(=O)c2cccs2)cc1 (stereo not given),4%,0%,?,?,?
Cc1ccc(C(C)C)c(OCC(=O)Nc2ccc(N3CCOCC3)cc2N2CCOCC2)c1,0%,5%,18µM*,-2%,?
CCN1CCN(c2nc3c(c(=O)[nH]c(=O)n3C)n2CCSc2nc3ccccc3s2)CC1,0%,13%,?,8%,-2%
O=C(CCS(=O)(=O)c1ccc(F)cc1)N1CCOCC1,1%,8%,?,-5%,?
CCCc1cc(=O)oc2cc(C)c3c(-c4ccccc4)coc3c12,-1%,-5%,·,?,-5%
c1cncc(CSc2nnc(-c3cccnc3)n2Cc2ccco2)c1,·,·,-1%,·,·
Cc1ccc2oc3c(c(=O)c2c1)C(c1cccc(O)c1)N(c1ccccn1)C3=O (stereo not given),0%,-25%,16µM*,1%,?
Cc1cccc(N2CC(c3nc4ccccc4n3CCC3CCCCC3)CC2=O)c1 (stereo not given),0%,10%,·,0%,-18%
O=C(CSc1nnc(CNC(=O)c2ccccc2)n1-c1cccc(Cl)c1)Nc1ccccc1F,1%,3%,·,8%,1%
COc1cc(OC)c(OC)cc1/C=C/c1ccnc2ccccc12,5%,17%,·,-17%,-12%
CCCC[C@H]1CCCO[C@@](C(=O)NCc2ccc(C)o2)(C(F)(F)F)C1,·,·,·,1%,0%
O=C(N/N=C/c1ccc2c(c1)OCO2)c1ccc(NC(=O)c2ccccc2Cl)cc1,2%,11%,13µM*,2%,?
Cc1ccc(C(=O)NC(=S)/C=C2\N(C)c3ccccc3C2(C)C)cc1,0%,-4%,-12%,?,18µM*
